Results taken from the supplement of paper PMC12067926.
Unmarked numbers belong to inactive results.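 How the source made its calls: active = growth AUC significantly below the DMSO wells by Dunnett test; inactive = the rest.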

Experiments:
Test in all cases: relative growth (AUC of 72 h growth curve relative to DMSO control, dAUC) (ratio); higher = more growth (less inhibition), active = hit call of the paper
Details in all cases: 20 µM
[1] = compound: C=CCOC(Cn1ccnc1)c1ccc(Cl)cc1Cl
Method in brief: (§1)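 Growth was followed as A600, read hourly for 72 h on a plate reader after brief shaking. Isolates from Icelandic stream sediments and Silwood Park soil, and whole sediment communities, were first grown to carrying capacity in Luria–Bertani medium and then diluted 1:100 into 96-well plates with each chemical at 20 µM (1% DMSO). Relative growth (dAUC) is the spline-integrated area under the curve scaled to the mean of the DMSO controls, and the values are averages of three biological replicates.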

[2] = compound: CC(=O)CC(c1ccccc1)c1c(O)c2ccccc2oc1=O
Method in brief: as §1

[3] = compound: CC1COc2ccccc2N1C(=O)C(Cl)Cl
Method in brief: as §1

[4] = compound: CCCCC(CC)CN1C(=O)[C@@H]2[C@H](C1=O)[C@@H]1C=C[C@H]2C1 (mixture of isomers)
Method in brief: as §1

[5] = compound: CCCCCCCCc1c(CC)nc2ncnn2c1N
Method in brief: as §1

[6] = compound: CCCCOCCOCCOCc1cc2c(cc1CCC)OCO2
Method in brief: as §1

[7] = compound: CCCOC(=O)NCCCN(C)C
Method in brief: as §1

[8] = compound: COC(=O)c1csc(C)c1S(=O)(=O)NC(=O)n1nc(OC)n(C)c1=O
Method in brief: as §1

[9] = compound: Cc1ccc(C(C)NC(=O)[C@@H](NC(=O)OC(C)C)C(C)C)cc1
Method in brief: as §1

[10] = compound: Cc1nn(C)c(Oc2ccccc2)c1/C=N/OCc1ccc(C(=O)OC(C)(C)C)cc1
Method in brief: as §1

[11] = compound: Cn1cc(C(=O)Nc2ccc(F)cc2-c2ccc(Cl)c(Cl)c2)c(C(F)F)n1
Method in brief: as §1

[12] = compound: Cn1cc(C(=O)Nc2ccccc2-c2cc(F)c(F)c(F)c2)c(C(F)F)n1
Method in brief: as §1

[13] = compound: O=C(NCc1ncc(C(F)(F)F)cc1Cl)c1c(Cl)cccc1Cl
Method in brief: as §1

[14] = compound: Oc1c(Cl)cc(Cl)c(Cl)c1Cc1c(O)c(Cl)cc(Cl)c1Cl
Method in brief: as §1

[15] = compound: S=C([S-])NCCNC(=S)[S-].S=C([S-])NCCNC(=S)[S-].[Mn+2].[Zn+2]
Method in brief: as §1

[16] = compound: c1ccc2[nH]c(-c3cscn3)nc2c1
Method in brief: as §1

Pseudomonas 4 (Pseudomonas peli) gave a relative growth [1] of 0.952, a relative growth [2] of 0.978 and a relative growth [3] of 0.938. The relative growth [4] was 0.959, the relative growth [5] was 0.99 and the relative growth [6] was 0.961. The relative growth [7] was 0.995, the relative growth [8] was 1.03 and the relative growth [9] was 0.968. The relative growth [10] was 1.01, the relative growth [11] was 0.979 and the relative growth [12] was 0.992. The relative growth [13] was 0.981, the relative growth [14] was 0.00176 (active) and the relative growth [15] was 0.927. It also gave a relative growth [16] of 0.928.

Community 6 showed a relative growth [1] of 0.861, a relative growth [2] of 0.916 and a relative growth [3] of 0.942. The relative growth [4] was 0.75, the relative growth [5] was 1.02 and the relative growth [6] was 0.907. It also gave a relative growth [7] of 1.02, a relative growth [8] of 1.01 and a relative growth [9] of 0.928. The relative growth [10] was 0.712, the relative growth [11] was 0.852 and the relative growth [12] was 1.06. The relative growth [13] was 0.966, the relative growth [14] was 0.442 (active) and the relative growth [15] was 1.16. For the same target, the relative growth [16] was 1.01.

Work on Community 4 yielded a relative growth [1] of 0.814, a relative growth [2] of 0.952 and a relative growth [3] of 0.85. For the same target, the relative growth [4] was 0.807, the relative growth [5] was 0.98 and the relative growth [6] was 0.824. It also gave a relative growth [7] of 0.992, a relative growth [8] of 1.09 and a relative growth [9] of 0.867. The relative growth [10] was 1.11, the relative growth [11] was 0.837 and the relative growth [12] was 1.1. For the same target, the relative growth [13] was 0.943, the relative growth [14] was 0.435 (active) and the relative growth [15] was 1.13. For the same target, the relative growth [16] was 0.997.

With Arthrobacter 3 (Arthrobacter sp.) the relative growth [1] was 0.33 (active), the relative growth [2] was 0.933 and the relative growth [3] was 1.01. For the same target, the relative growth [4] was 1.02, the relative growth [5] was 0.981 and the relative growth [6] was 1.02. It also gave a relative growth [7] of 1.02, a relative growth [8] of 1.04 and a relative growth [9] of 0.922. It also gave a relative growth [10] of 1, a relative growth [11] of 0.725 and a relative growth [12] of 0.968. For the same target, the relative growth [13] was 0.978, the relative growth [14] was 0.0157 (active) and the relative growth [15] was 0.821. The relative growth [16] was 0.921.

Work on Pseudomonas 1 (Pseudomonas baetica) yielded a relative growth [1] of 1.01, a relative growth [2] of 1.09 and a relative growth [3] of 1.04. For the same target, the relative growth [4] was 1.13, the relative growth [5] was 0.923 and the relative growth [6] was 1.04. It also gave a relative growth [7] of 0.968, a relative growth [8] of 1.1 and a relative growth [9] of 1.06. It also gave a relative growth [10] of 1.14, a relative growth [11] of 1.15 and a relative growth [12] of 0.984. For the same target, the relative growth [13] was 1.04, the relative growth [14] was 0.559 (active) and the relative growth [15] was 0.921. For the same target, the relative growth [16] was 0.944.

With Arthrobacter 1 (Arthrobacter humicola) the relative growth [1] was 0.626 (active), the relative growth [2] was 1.01 and the relative growth [3] was 0.901. For the same target, the relative growth [4] was 0.835, the relative growth [5] was 0.931 and the relative growth [6] was 1.01. The relative growth [7] was 1.04, the relative growth [8] was 1.12 and the relative growth [9] was 0.932. For the same target, the relative growth [10] was 1.26, the relative growth [11] was 0.846 and the relative growth [12] was 0.99. The relative growth [13] was 0.993, the relative growth [14] was 0.00912 (active) and the relative growth [15] was 0.994. For the same target, the relative growth [16] was 0.932.

In the case of Pseudomonas 5 (Pseudomonas baetica), the relative growth [1] is reported as 0.962, the relative growth [2] is reported as 1.03 and the relative growth [3] is reported as 1.08. For the same target, the relative growth [4] was 0.989, the relative growth [5] was 1 and the relative growth [6] was 1.01. The relative growth [7] was 0.994, the relative growth [8] was 1.04 and the relative growth [9] was 1.02. For the same target, the relative growth [10] was 1.05, the relative growth [11] was 0.995 and the relative growth [12] was 1.05. For the same target, the relative growth [13] was 1.05, the relative growth [14] was 0.501 (active) and the relative growth [15] was 1.03. For the same target, the relative growth [16] was 0.951.

For “Flavobacterium 2 (Flavobacterium succinicans)”, the relative growth [1] was 0.489 (active), the relative growth [2] was 0.983 and the relative growth [3] was 0.926. It also gave a relative growth [4] of 0.916, a relative growth [5] of 0.961 and a relative growth [6] of 0.976. It also gave a relative growth [7] of 1.03, a relative growth [8] of 1 and a relative growth [9] of 0.933. It also gave a relative growth [10] of 0.952, a relative growth [11] of 0.849 and a relative growth [12] of 0.962. The relative growth [13] was 0.966, the relative growth [14] was 0.0105 (active) and the relative growth [15] was 1.13. The relative growth [16] was 1.03.

With Rhizobium 1 (Rhizobium herbae) the relative growth [1] was 0.836, the relative growth [2] was 0.893 and the relative growth [3] was 1.03. It also gave a relative growth [4] of 0.888, a relative growth [5] of 0.952 and a relative growth [6] of 1.04. The relative growth [7] was 1.06, the relative growth [8] was 0.92 and the relative growth [9] was 1.02. The relative growth [10] was 1.02, the relative growth [11] was 0.332 (active) and the relative growth [12] was 0.185 (active). For the same target, the relative growth [13] was 0.977, the relative growth [14] was 0.0348 (active) and the relative growth [15] was 1.09. It also gave a relative growth [16] of 1.14.

“Prolinoborus 1 (Prolinoborus fasciculus)” was tested, and the relative growth [1] was 0.664 (active), the relative growth [2] was 0.986 and the relative growth [3] was 0.921. It also gave a relative growth [4] of 0.937, a relative growth [5] of 0.883 and a relative growth [6] of 0.915. The relative growth [7] was 1.04, the relative growth [8] was 1.02 and the relative growth [9] was 1.02. For the same target, the relative growth [10] was 0.945, the relative growth [11] was 0.947 and the relative growth [12] was 1.01. The relative growth [13] was 0.999, the relative growth [14] was 0.0191 (active) and the relative growth [15] was 0.861. It also gave a relative growth [16] of 0.964.

With Argrobacterium 1 (Agrobacterium sp.) the relative growth [1] was 1.11, the relative growth [2] was 0.978 and the relative growth [3] was 1.03. For the same target, the relative growth [4] was 1.13, the relative growth [5] was 1.04 and the relative growth [6] was 0.946. The relative growth [7] was 0.985, the relative growth [8] was 1.01 and the relative growth [9] was 1.01. For the same target, the relative growth [10] was 1.17, the relative growth [11] was 0.953 and the relative growth [12] was 0.918. The relative growth [13] was 1.02, the relative growth [14] was 0.705 (active) and the relative growth [15] was 1.14. The relative growth [16] was 0.852.

Bacillus 1 (Bacillus foraminis) showed a relative growth [1] of 0.916, a relative growth [2] of 1.09 and a relative growth [3] of 0.965. It also gave a relative growth [4] of 1.04, a relative growth [5] of 1.05 and a relative growth [6] of 1.03. For the same target, the relative growth [7] was 1.01, the relative growth [8] was 1.11 and the relative growth [9] was 0.884. The relative growth [10] was 1.07, the relative growth [11] was 0.918 and the relative growth [12] was 1.06. The relative growth [13] was 1.08, the relative growth [14] was 0.408 (active) and the relative growth [15] was 1.05. It also gave a relative growth [16] of 0.853.

Work on Aeromonas 1 (Aeromonas sp. AE235) yielded a relative growth [1] of 0.944, a relative growth [2] of 0.96 and a relative growth [3] of 0.999. For the same target, the relative growth [4] was 0.966, the relative growth [5] was 0.969 and the relative growth [6] was 0.979. For the same target, the relative growth [7] was 0.944, the relative growth [8] was 1.04 and the relative growth [9] was 0.959. For the same target, the relative growth [10] was 1.02, the relative growth [11] was 0.985 and the relative growth [12] was 1.03. For the same target, the relative growth [13] was 0.991, the relative growth [14] was 0.000683 (active) and the relative growth [15] was 0.955. It also gave a relative growth [16] of 0.952.

In the case of Aeromonas 2 (Aeromonas sobria), the relative growth [1] is reported as 0.874, the relative growth [2] is reported as 0.948 and the relative growth [3] is reported as 0.962. The relative growth [4] was 0.971, the relative growth [5] was 0.986 and the relative growth [6] was 0.986. It also gave a relative growth [7] of 0.999, a relative growth [8] of 1.01 and a relative growth [9] of 0.993. The relative growth [10] was 1.03, the relative growth [11] was 0.936 and the relative growth [12] was 0.987. The relative growth [13] was 0.974, the relative growth [14] was 0.00514 (active) and the relative growth [15] was 0.907. The relative growth [16] was 0.973.

Work on Community 10 yielded a relative growth [1] of 0.783, a relative growth [2] of 0.872 and a relative growth [3] of 0.795. The relative growth [4] was 0.665, the relative growth [5] was 0.99 and the relative growth [6] was 0.777. For the same target, the relative growth [7] was 1.02, the relative growth [8] was 0.965 and the relative growth [9] was 0.84. It also gave a relative growth [10] of 0.714, a relative growth [11] of 0.742 and a relative growth [12] of 1.03. For the same target, the relative growth [13] was 0.996, the relative growth [14] was 0.51 (active) and the relative growth [15] was 1.11. The relative growth [16] was 1.16.

“Microbacterium 1 (Microbacterium arborescens)” gave a relative growth [1] of 0.965, a relative growth [2] of 1.05 and a relative growth [3] of 0.934. The relative growth [4] was 0.918, the relative growth [5] was 0.98 and the relative growth [6] was 0.988. It also gave a relative growth [7] of 1.02, a relative growth [8] of 1.03 and a relative growth [9] of 0.968. For the same target, the relative growth [10] was 1.03, the relative growth [11] was 1.04 and the relative growth [12] was 1.01. The relative growth [13] was 1.05, the relative growth [14] was 0.0384 (active) and the relative growth [15] was 0.986. The relative growth [16] was 0.983.
